Measured values: PubChem BioAssay (EPA / NIEHS)
Records with an inconclusive call do not appear. The source made the active and inactive calls. How the source made its calls, unless noted: active means hit-call score of the fitted dose curve at least 0.9, where 1 is the maximum; inactive means score below 0.9.

Legend:
[1] = CCTE_Mundy_HCI_Cortical_Synap_Neur_Matur_NeuriteCount: CCTE's Synaptogenesis and Neurite Maturation Assay in rat cortical cells for Neurite Count, Mundy Lab (AID 2284222);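 further: exposure from day 7 to day 12 in vitro with readout at day 12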
Outline: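 Chemical exposure runs DIV 7–12 in rat cortical cultures, glia suppressed by AraC at DIV 5; measurement is at DIV 12. Imaging-derived neurite counts are fitted against DMSO baseline.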

[2] = CCTE_Mundy_HCI_Cortical_Synap_Neur_Matur_CellBodySpotCount: CCTE's Synaptogenesis and Neurite Maturation Assay in rat cortical cells for Cell Body Spot Count, Mundy Lab (AID 2284223)
Outline: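 Read-out: cell body-associated synaptophysin puncta per neuron, imaged after MAP2, synaptophysin and Hoechst staining. Rat cortical cells, AraC DIV 5, chemical dosing DIV 7, fixation DIV 12. Activity fitted in positive direction relative to DMSO baseline.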

[3] = CCTE_Mundy_HCI_hNP1_Pro_ResponderAvgInten: CCTE's Proliferation Assay in human neuroprogenitor cells, Mundy Lab (AID 2284224; active means hit-call score of the fitted dose curve at least 0.9, where 1 is the maximum;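 further: human neural progenitor cells hNP1 derived from WA09 embryonic stem cells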)
Outline: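 Proliferation read as average intensity of BrdU-positive cells, imaged at 26.25 h post-dosing: chemical exposure started after 40–44 h culture, BrdU during final 4 h, paraformaldehyde fixation. Positive-direction fit relative to DMSO.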

[4] = UKN2_HCS_IMR90_cell_viability: Viability Assessment in the University of Konstanz (UKN) Leist Lab Neural Crest Cell Migration Assay in human induced IMR90 Pluripotent Stem Cells (UKN2) (AID 2284233);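 further: cells exposed to compound for 24 h after a 24 h migration phase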
Outline: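 Viability read as calcein-AM fluorescence by high-content imaging, Hoechst co-stain, 30 min. Human iPSC (IMR90) neural crest cells had migrated 24 h into stopper-defined gaps before 24 h chemical exposure. Fitted bidirectionally relative to DMSO.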

[5] = CCTE_Mundy_HCI_Cortical_NOG_NeuronCount: CCTE's Neurite Outgrowth Assay in rat cortical cells for Neuron Count, Mundy Lab (AID 2284236; active means hit-call score of the fitted dose curve at least 0.9, where 1 is the maximum;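 further: neurons counted by imaging betaIII-tubulin and Hoechst stained cortical cells; cells exposed to compound for about 48 hours before fixation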)
Outline: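 Read-out: neuron number by high-content imaging of betaIII-tubulin (Alexa Fluor-488) and Hoechst-labelled rat primary cortical cells.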

[6] = CCTE_Mundy_HCI_Cortical_NOG_BPCount: CCTE's Neurite Outgrowth Assay in rat cortical cells for Branch Point Count, Mundy Lab (AID 2284237);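 on AC50: branch points counted about two days after chemical exposure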
Outline: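 Measured 50.33 h after dosing, this morphology endpoint uses rat primary cortical cultures labelled for betaIII-tubulin. Branch points are quantified by high-content imaging, with DMSO as negative control and baseline.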

[7] = BSK_BT_PBMCCytotoxicity: PBMC Cytotoxicity Assessment in the BioMAP Diversity Plus: BT Assay (AID 2284225); conditions: primary human B cells with PBMC;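 further: PBMC viability measured by Alamar Blue dye reduction fluorescence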
Outline: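 Viability by Alamar Blue reduction (6 h, ex/em 546/580 nm) after 90 h culture of SEB/TSST-1-activated PBMC (20 ng/mL each) given compound 1 h before activation. DMSO served as baseline for curve fitting.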

[8] = read-out: Secreted IgG (sIgG), gene 3500; test: BSK_BT_sIgG: BioMAP Diversity Plus: BT Assay for Secreted IgG (sIgG) Biomarker Activity (AID 2284226); conditions: primary human B cells with PBMC
Outline: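 Cells (B cells with peripheral blood mononuclear cells) are dosed, cultured 24 h, then supernatant IgG is measured by ELISA. DMSO serves as negative control; curves are fitted for signal increase.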

[9] = BSK_BT_Bcell_Proliferation: Viability Assessment in the BioMAP Diversity Plus: BT Assay for B cell Proliferation (AID 2284227); conditions: primary human B cells with PBMC
Outline: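 SRB-based protein staining (0.1% SRB after 10% TCA fixation, 560 nm) quantifies proliferation in human B cells co-cultured with PBMC, 72 h post-dosing, with signal gain scored relative to DMSO negative control.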

[10] = read-out: Interleukin 6 (IL6), IL6 (gene 3569); test: BSK_BT_xIL6: BioMAP Diversity Plus: BT Assay for Interleukin 6 (IL6) Biomarker Activity (AID 2284228); conditions: primary human B cells with PBMC
Outline: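 Readout: secreted IL-6 via Luminex xMAP multiplex, 24 h post-dosing. System: primary human B cells co-cultured with PBMC. Signal change scored relative to DMSO vehicle, positive fitting direction.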

[11] = read-out: Interleukin 17A (IL17A), IL17A (gene 3605); test: BSK_BT_xIL17A: BioMAP Diversity Plus: BT Assay for Interleukin 17A (IL17A) Biomarker Activity (AID 2284229); conditions: primary human B cells with PBMC
Outline: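 Luminex xMAP readout of secreted IL-17A; human B cell + PBMC co-culture; 24 h post-dose; positive-direction fit vs DMSO negative control.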

[12] = read-out: Tumor necrosis factor (Homo sapiens) (UniProt P01375); test: BSK_BT_xTNFa: BioMAP Diversity Plus: BT Assay for Tumor necrosis factor alpha (TNF-alpha) Biomarker Activity (AID 2284230); conditions: primary human B cells with PBMC
Outline: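 Compounds were added to a B cell plus PBMC co-culture, and after 24 h secreted TNF-alpha was quantified with Luminex xMAP technology, with responses fitted upward from the DMSO control.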

[13] = read-out: Vascular cell adhesion molecule 1 (VCAM1), VCAM1 (gene 7412); test: BSK_MyoF_VCAM1: BioMAP Diversity Plus: MyoF Assay for Vascular cell adhesion molecule 1 (VCAM1) Biomarker Activity (AID 2284231); conditions: primary human lung fibroblasts
Outline: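 MyoF system, lung fibroblasts; 24 h post-dose; VCAM-1 by ELISA; gain-of-signal fit vs DMSO baseline.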

[14] = read-out: Collagen III, COL3A1 (gene 1281); test: BSK_MyoF_CollagenIII: BioMAP Diversity Plus: MyoF Assay for Collagen III Biomarker Activity (AID 2284239); conditions: primary human lung fibroblasts
Outline: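 Lung fibroblast culture; 24 h compound exposure; collagen III by ELISA; gain-of-signal fit vs DMSO baseline.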

[15] = CCTE_Mundy_HCI_hN2_NOG_NeuriteCount: CCTE's Neurite Outgrowth Assay in human hN2 cells for Neurite Count, Mundy Lab (AID 2284219; active means hit-call score of the fitted dose curve at least 0.9, where 1 is the maximum)
Outline: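 In this morphology assay, hNP1-derived neurons received test chemical 2 h post-plating and were fixed two days later in warm paraformaldehyde/sucrose containing Hoechst 33342. Neurites, labelled by rabbit anti-βIII-tubulin (1:800) and Alexa Fluor-488 (1:500), were counted automatically.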

[16] = CCTE_Mundy_HCI_hN2_NOG_NeuriteLength: CCTE's Neurite Outgrowth Assay in human hN2 cells for Neurite Length, Mundy Lab (AID 2284220; active means hit-call score of the fitted dose curve at least 0.9, where 1 is the maximum)
Outline: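 Read-out is neurite length from high-content imaging of βIII-tubulin/Alexa Fluor-488-labelled neurons, referenced to DMSO controls.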

[17] = CCTE_Mundy_HCI_hN2_NOG_NeuronCount: CCTE's Neurite Outgrowth Assay in human hN2 cells for Neuron Count, Mundy Lab (AID 2284221; active means hit-call score of the fitted dose curve at least 0.9, where 1 is the maximum)
Outline: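 Read-out is the number of betaIII-tubulin-positive neurons imaged by automated high-content analysis, with DMSO as negative control.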

[18] = UKN4_HCS_LUHMES_cell_viability: Viability Assessment in the University of Konstanz (UKN) Leist Lab Neurite Outgrowth Assay in human LUHMES cells (UKN4) (AID 2284232)
Outline: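 Cells switched to differentiation medium at day 0, replated on day 2 in medium lacking cAMP and GDNF, and compound-treated once attached. Live staining began 23.5 h later, imaging followed at 24 h.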

[19] = TAMU_HCS_1.5hr_SingleDonor1434_Cytotoxicity: Cytotoxicity Assessment using High-content Screening (HCS) Fluorescent Imaging for the Texas A&M University (TAMU) 1.5-hr Human Induced Pluripotent Stem Cell (iPSC)-derived Cardiotoxicity Assay (AID 2284234; active means hit-call score of the fitted dose curve at least 0.9, where 1 is the maximum)
Outline: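 Nuclear counts from Hoechst 33342 imaging define cytotoxicity here, with EC10 (10% cell-count loss relative to DMSO) as point of departure. iPSC cardiomyocytes received 0.2-100 uM test chemical in 0.5% DMSO for 1.5 h at 37 C.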

[20] = TAMU_PeakParms_SingleDonor1434_QT: Texas A&M University (TAMU) 1.5-hr Human Induced Pluripotent Stem Cell (iPSC)-derived Cardiomyocytes Calcium (Ca+2) Flux Assay for Cardiotoxicity: QT (decay-rise ratio) (AID 2284235; active means hit-call score of the fitted dose curve at least 0.9, where 1 is the maximum)
Outline: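 Decay/rise ratio of calcium-flux fluorescence scored after 90 min exposure (37C) of donor 1434 iPSC cardiomyocytes to 0.2–100 uM (0.5% DMSO). Beat-cessation and severe-notch points removed; POD is EC05, a 5% rise over DMSO.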

Measured: AC50

Tumor necrosis factor (Homo sapiens), sequence (P01375 whole entry, looked up): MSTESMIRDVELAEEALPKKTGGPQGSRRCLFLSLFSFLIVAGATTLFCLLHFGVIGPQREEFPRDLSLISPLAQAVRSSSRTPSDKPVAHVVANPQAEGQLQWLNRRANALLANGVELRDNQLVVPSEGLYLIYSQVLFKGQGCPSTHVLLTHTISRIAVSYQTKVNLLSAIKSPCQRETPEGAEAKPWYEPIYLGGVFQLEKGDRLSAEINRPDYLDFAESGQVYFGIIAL

COCCOCCOCCO
inactive: [1] | [2] | [3] | [4] | [5] | [6]

CCCCCCCCCCCCCCCC(=O)OC/C=C(C)/C=C/C=C(C)/C=C/C1=C(C)CCCC1(C)C
inactive: [7] | [9] | [11] | [12] | [13] | [14]
active: [8] 20 µM | [10] 31.2 µM

COc1ccc(OC)c(N=Nc2c(O)ccc3ccccc23)c1
inactive: [7] | [9] | [10] | [11] | [12]
active: [8] 9.86 µM | [13] 9.05 µM | [14] 10.4 µM

COCCc1ccc(OCC(O)CNC(C)C)cc1 (stereo not drawn)
inactive: [1] | [2] | [5] | [6]

C1=CC2C3C=CC(C3)C2C1 (stereo not drawn)
inactive: [7] | [8] | [9] | [10] | [11] | [12] | [13] | [14]

C=C(C)C(=O)OCCOCCOCCOC(=O)C(=C)C
inactive: [7] | [8] | [9] | [10] | [11] | [12] | [13] | [14]

CN(C)CCOC(C)(c1ccccc1)c1ccccn1 (stereo not drawn)
inactive: [1] | [2] | [3] | [5] | [6]

CC1(C)C2=CCCC(C)(C)[C@]23CC[C@H]1C3
active: [8] 20 µM | [13] 31.9 µM | [14] 39 µM
inactive: [7] | [9] | [10] | [11] | [12]

O=C1c2ccccc2C(=O)c2c(O)ccc(O)c21
inactive: [11] | [13] | [14]
active: [7] 11 µM | [8] 0.36 µM | [9] 11.8 µM | [10] 0.0172 µM | [12] 11 µM

CN(C)C(=S)SC(=S)N(C)C
active: [7] 0.396 µM | [8] 0.244 µM | [9] 0.436 µM | [10] 0.6 µM | [11] 0.367 µM | [12] 0.504 µM | [13] 35.5 µM | [14] 19.9 µM

Oc1c(Cl)cc(Cl)c(Cl)c1Cc1c(O)c(Cl)cc(Cl)c1Cl
active: [15] 1.42 µM | [16] 1.38 µM | [17] 1.4 µM | [2] 9.92 µM | [7] 20 µM | [8] 0.993 µM | [9] 12.6 µM | [11] 2.48 µM | [12] 15.2 µM | [13] 0.555 µM | [18] 18.3 µM | [4] 3.18 µM | [19] 14.9 µM | [5] 50 µM | [6] 10.4 µM | [14] 6.62 µM
inactive: [1] | [3] | [10] | [20]

CSCCC=O
inactive: [7] | [8] | [9] | [10] | [11] | [12] | [13] | [14]

Cc1cc(CCC(=O)OCCOCCOCCOC(=O)CCc2cc(C)c(O)c(C(C)(C)C)c2)cc(C(C)(C)C)c1O
inactive: [7] | [8] | [9] | [10] | [11] | [12] | [13] | [14]

c1ccc(Oc2ccccc2)cc1
inactive: [7] | [8] | [9] | [10] | [11] | [12] | [13] | [14]

COc1ccc(CCN2CCC(Nc3nc4ccccc4n3Cc3ccc(F)cc3)CC2)cc1
active: [7] 7.27 µM | [8] 3.17 µM | [9] 5.84 µM | [10] 3.52 µM | [11] 3.17 µM | [12] 7.19 µM | [13] 5 µM | [14] 6.52 µM

CC(=O)Nc1ccc(C(=O)CCl)cc1
active: [7] 5.36 µM | [8] 2.21 µM | [9] 5.39 µM | [10] 3.46 µM | [11] 2.25 µM | [12] 8.47 µM | [13] 23.9 µM | [14] 20 µM

CC(C)(C)CC(C)(C)c1ccc(OCCOCC[N+](C)(C)Cc2ccccc2)cc1
active: [7] 8.02 µM | [8] 1.57 µM | [9] 5 µM | [11] 8.48 µM | [12] 5 µM | [13] 8.24 µM | [14] 7.02 µM
inactive: [10]

c1ccc2cc(Nc3ccc(Nc4ccc5ccccc5c4)cc3)ccc2c1
active: [10] 1.12 µM | [14] 4.82 µM
inactive: [7] | [8] | [9] | [11] | [12] | [13]

CC(=O)c1c(C)c([N+](=O)[O-])c(C(C)(C)C)c([N+](=O)[O-])c1C
active: [8] 30.5 µM
inactive: [7] | [9] | [10] | [11] | [12] | [13] | [14]

C=C(C)C(=O)OCC(CC)(COC(=O)C(=C)C)COC(=O)C(=C)C
inactive: [7] | [11]
active: [8] 3.08 µM | [9] 25.5 µM | [10] 19.7 µM | [12] 19.7 µM | [13] 11.2 µM | [14] 29.3 µM
